From PubChem
The list is not random: actives were taken first. Their share in the collection is about 19%.
TDP1 cell CPT = DT40-hTDP1 cell growth loss with CPT. chicken DT40 Tdp1-/-;hTDP1 cells + 20 nM CPT, ATP luminescence, 48 h. Potency, µM (series often up to 46.2 µM), for the others: top-dose activity change, negative = growth inhibition, hits mostly inhibitors. 12% of 420,000 active. AID 686979; note: potency is the fitted concentration of half-maximal effect; nearly all actives have a fitted effect of over 55% in size
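Chicken DT40 Tdp1-/- cells stably complemented with human TDP1 were seeded at 400 cells/well in medium containing 20 nM camptothecin, exposed to pin-transferred compounds, and grown at 37 °C for at least 48 hr. Viability was read as ATP luminescence.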
HT1080NT lethal = kills 2HG-producing HT-1080-NT fibrosarcoma cells. HT-1080-NT fibrosarcoma viability, CellTiter-Glo ATP luminescence, 48 h. Potency, µM (doses to about 46.1 µM), inactives show at the top dose activity, negative = less viability, most hits filed as cytotoxic. 1.6% of 360,000 active. AID 686970;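 note: NT is the 2HG producing partner of a matched IDH1 knockdown line; potency is the fitted concentration of half-maximal effect; 0% = DMSO-treated cells and -100% = media-only wells without cells; nearly all actives have a fitted effect of over 55% in size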
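A 48-hour cytotoxicity screen used HT-1080-NT cells plated 2 hours before compound delivery. ATP-based CellTiter-Glo luminescence measured viability, normalized to DMSO and no-cell controls.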
TDP1 cell noCPT = qHTS for Inhibitors of human tyrosyl-DNA phosphodiesterase 1 (TDP1): qHTS in cells in absence of CPT | DT40 Tdp1-/- hTDP1 cells, no CPT, ATP luminescence, 48 h | Potency, µM (titrated, usually from 46.2 µM), inactives show top-dose activity change, negative = growth inhibition, usual class: inhibitors | AID 686978, 2013 | 15% of 420,000 active; note: potency is the fitted concentration of half-maximal effect; nearly all actives have a fitted effect of over 55% in size
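Luminescent ATP content (CellTiter-Glo) served as the growth readout. Knockout chicken DT40 cells expressing human TDP1 were exposed to compounds without camptothecin for a minimum 48 hr at 37 °C.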
HT1080 IDH1KD tx = kills HT-1080 cells with IDH1 knockdown | 2% of 360,000 active | Potency, µM (series often up to 46.1 µM), for inactives: at the top dose activity, negative = toxicity, most hits filed as cytotoxic | HT-1080 IDH1 knockdown viability, ATP luminescence, 48 h;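 note: potency is the fitted concentration of half-maximal effect; 0% = DMSO wells and -100% = cell-free medium wells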
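IDH1KD HT-1080 cells, 750/well, RPMI + 5% FBS; compound pinned after 2 h settling; 48 h, 37 °C; CellTiter-Glo luminescence; % activity normalised to DMSO and no-cell wells; curves fitted, classed by r2 and efficacy.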
IL1B secr inh = inflammasome signaling inhibition, IL-1 beta readout | THP-1 LPS/ATP IL-1B secretion, AlphaLISA, 16 h; stronger effect = lower value | activity change, % at 57.5 µM | 4.7% of 360,000 active; in the data active = activity change below about -50%; inconclusive = mostly about -30% to -49%
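Secreted IL-1B measured by AlphaLISA bead assay after 16 h compound exposure of THP-1 cells; compounds (final up to 57.5 uM) added 1 h before LPS (250 ng/mL) and ATP (1.25 mM) stimulation; lower signal means less secretion.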
* marks the source's active call; other numbers are inactive results; i = inactive; ? = inconclusive; · = no result shown; [ ] = remark or other dose. Unless noted, calls come from the whole dose curve; as a rule, active = well fitted curve in the direction sought with a large enough effect; inconclusive = small, poorly fitted or top-dose-only effect, or another doubt; inactive = no such curve, though single readings can be large; an effect the other way counts as inactive or inconclusive. Unless noted, % is set by controls: 0 for no effect and ±100 for the full control effect.

SMILES	TDP1 cell CPT	HT1080NT lethal	TDP1 cell noCPT	HT1080 IDH1KD tx	IL1B secr inh
COc1ccc(-c2oc3ccc(-c4cc(OC)c(OC)c(OC)c4)cc3c2C(=O)c2ccc(OC)nc2)cc1	?	1.2%	?	-0.1%	-3.8
COCC(C)n1c(C)cc(C(=O)COC(=O)c2ccc(N3CCCC3=O)cc2)c1C (stereo unspecified)	-15.1%	2.6%	-21.2%	-4.4%	-14.0
Cc1ccc2c(c1)N(C(=O)CCC(=O)NCCCN1CCN(C)CC1)CCO2	-0.1%	-0.6%	-26.1%	-1.8%	12.2
COc1ccc(N(Cc2ccccc2)C(=O)c2nc(S(C)(=O)=O)ncc2Cl)cc1	0.731µM*	·	0.461µM*	·	·
O=[N+]([O-])c1ccc(N2CCN(Cc3ccccc3)CC2)c(S(=O)(=O)N2CCOCC2)c1	-11.6%	-3.0%	?	-7.7%	-2.5
O=C(c1cccs1)N(CC1CCCO1)c1nc(-c2ccccc2)cs1 (stereo unspecified)	20.6µM*	-7.8%	?	-8.4%	-28.6
CCN(CC(=O)Nc1c(F)cccc1F)C(=O)CSCc1ccc(C)cc1	?	-0.4%	?	6.7%	2.0
COc1ccc(C2=NC(C)(C)N(CC(=O)Nc3cc(OC)cc(OC)c3)C2=O)cc1	-4.1%	·	-12.7%	·	·
Cc1ccc(Cn2ncc(Cl)c(Cl)c2=O)cc1	5.17µM*	?	3.26µM*	?	-102.6*
COc1cc(C(=O)Nc2cccc3ncccc23)cc(OC)c1OC	-8.2%	2.4%	0.3%	7.1%	18.3
CC[C@H](C)[C@@H](C(=O)NCCCCCCCCCCC(=O)N1CCN(C(=O)OC(C)(C)C)CC1)n1cc(CCCCCNC(=O)OC(C)(C)C)nn1	4.61µM*	-10.9%	5.8µM*	-8.4%	35.2
Nc1c(Cl)ncnc1N/N=C/c1ccccn1	0.0184µM*	?	0.0206µM*	?	-82.9*
O=[N+]([O-])c1ccc(N=Nc2c(Cl)cc(O)cc2Cl)cc1	4.11µM*	6.51µM*	4.61µM*	8.2µM*	?
C/C(=C\c1cccc(Br)c1)C(=O)c1c(C)cc(C)[nH]c1=O	-27.3%	-4.8%	-16.6%	-6.3%	-70.9*
Cc1nn(C)c(Oc2ccc(Cl)cc2)c1C(=O)Nc1ccc(F)cc1F	?	8.7%	7.31µM*	4.8%	-9.7
Cc1cccc(Nc2ncnc3onc(-c4ccc(Cl)cc4)c23)c1C	-1.2%	·	-24.3%	·	·
COc1ccccc1NC(=O)CN1CCN(CC(=O)Nc2ccc(Cl)c(C(F)(F)F)c2)CC1	14.6µM*	?	13µM*	23.1µM*	-79.8*
O=C(NCc1cccnc1)c1ccc(NC(=O)c2cccc([N+](=O)[O-])c2)cc1	14.6µM*	?	-82.3%	3.66µM*	-10.3
CCOC(=O)c1ccccc1NC(=O)N(C(C)C)C1CCN(C(C)=O)CC1	14.6µM*	·	14.6µM*	·	·
COc1ccc(NC(=O)COC(=O)Cc2ccccc2[N+](=O)[O-])cc1OC	?	-1.9%	25.9µM*	-1.5%	-3.8
COc1ccc(NC2CCCN(Cc3cccc4cnccc34)C2)cc1 (stereo unspecified)	?	-3.7%	20.6µM*	1.4%	17.3
COc1ccc(C(=O)OCC(=O)N2CCN(C(=O)c3ccco3)CC2)cc1OC	21.9%	11.8%	-2.4%	12.9%	-7.4
CC(=O)c1cccc(-c2ccnc3c2CC(C(=O)Nc2ccc(Cl)c(C(F)(F)F)c2)O3)c1 (stereo unspecified)	20.6µM*	-19.9%	?	?	93.9
O=C(NCc1ccccn1)c1cn(-c2ccccc2)nc1-c1ccc(Cl)cc1	?	1.7%	25.9µM*	-6.3%	0.0
CCC(=O)Nc1nnc(SCC(=O)NC2CCCC2)s1	-3.9%	9.8%	-1.9%	7.1%	-4.9
Fc1ccc(CN(Cc2ccccc2)C(c2cccs2)c2nnnn2C2CCCCC2)cc1 (stereo unspecified)	?	-4.5%	16.4µM*	-17.6%	-27.8
